Laboratory results reported in PubChem BioAssay (NCI).
Compounds without any hit were thinned out: in the full panel of roughly 83,000, 20% have a hit.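 Step 1: grow cells in 96-well plates. Step 2: add test compound at a single concentration. Step 3: incubate 48 h. Step 4: record percent growth.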 Unmarked numbers belong to inactive results. Activity calls are given as the source filed them. How the source made its calls: active means growth percent below 10; inactive means the rest.

system: NCI-H522 lung; assay: NCI-60 one-dose screen, 48 h (100 = growth as untreated, 0 = no growth, -100 = all killed); details: 10 µM unless noted

SMILES | growth
CN(C)c1nc(NCCNS(=O)(=O)c2ccc(C3=Nc4c(N)nc(N)nc4NC(c4ccc(C(F)(F)F)cc4)C3)cc2)nc(Nc2ccc(F)cc2)n1 (stereo not drawn) | 5.71% (active)
COc1ccc(-c2nc3cc(C)ccc3n2CC(=O)N=Nc2c(O)[nH]c3ccccc23)cc1 | 42.1%
NS(=O)(=O)c1ccc(CCNC(=O)CSc2ccc(-c3ccc(Br)cc3)nn2)cc1 | 52.9%
O=C(COc1ccc2c(c1)CCCC(=O)N2)NCc1ccccc1 | 89.1%
CC1=C(C#N)C2=NNCC(c3ccccc3)=NN2C(c2ccccc2)=C1 | 93.7%
CC1CCCCN1CCCNC(=O)N/C(N)=N/c1nc2ccccc2s1 (stereo not drawn) | 72.2%
Cc1nc(Nc2ccccn2)sc1C(=O)CC(SCC(=O)Nc1ccc(Cl)cc1)c1ccccc1F (stereo not drawn) | -12.8% (active)
CCCSc1nc(Nc2ccc(S(N)(=O)=O)cc2)c(C#N)c(-c2cc(OC)c(OC)c(OC)c2)n1 | 18.2%
Clc1cccc(N/N=C/c2c[nH]c3ccc(Br)cc23)n1 | -27.8% (active)
Cc1ccc(S(=O)(=O)c2nc(S(=O)(=O)c3ccc(C)cc3)c(N3CCN(C)CC3)s2)cc1 | 15.2%
COc1c(F)ccc(C(=O)Nc2ccc3nc(NC(=O)C4CCCN(S(=O)(=O)c5ccc(C(F)(F)F)cc5)C4)sc3c2)c1F (stereo not drawn) | 76%
COc1ccc(-c2ccnc(SCc3cc4ccccc4[nH]c3=O)n2)cc1 | 46.9%
Cc1ccc(C2=NN(c3nc(-c4cc5ccccc5oc4=O)cs3)C(c3ccc(C)cc3)C2)cc1 (stereo not drawn) | 100%
